In PubChem BioAssay:
Active and inactive are the calls of the source. Unless noted, the rule behind the calls is not given here.

Experiments:
[1] = HepG2 liver cancer cell viability effects, profiling panel, resazurin fluorescence, 24 h, PK04 Diversity Set (AID 1172); conditions: higher = more signal
[2] = basal S. cerevisiae growth modulation, no modifier, primary screen, OD600, strain BY4716, 24 h, basal condition (AID 1173); conditions: OD600, 24 h, higher = more signal, called active from +8 up or from −8 down
[3] = MM1S myeloma cell viability, profiling panel, resazurin fluorescence, basal, 24 h, PK04 Diversity Set (AID 1174); conditions: higher = more signal, called active from +8 up or from −8 down;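 note: MM1S multiple myeloma cell line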
[4] = biological target: Dihydroorotate dehydrogenase (quinone), mitochondrial (Plasmodium falciparum (isolate 3D7)) (UniProt Q08210); test: PfDHODH enzyme inhibitors, primary screen, biochemical, C-terminal His tag, absorbance 600 nm (AID 1175); conditions: DCIP absorbance 600 nm, higher = more signal, called active from +8 up or from −8 down;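 note: recombinant parasite enzyme with a five histidine tag at its C terminus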
Chain of Dihydroorotate dehydrogenase (quinone), mitochondrial (Plasmodium falciparum (isolate 3D7)) (Q08210 whole entry, looked up): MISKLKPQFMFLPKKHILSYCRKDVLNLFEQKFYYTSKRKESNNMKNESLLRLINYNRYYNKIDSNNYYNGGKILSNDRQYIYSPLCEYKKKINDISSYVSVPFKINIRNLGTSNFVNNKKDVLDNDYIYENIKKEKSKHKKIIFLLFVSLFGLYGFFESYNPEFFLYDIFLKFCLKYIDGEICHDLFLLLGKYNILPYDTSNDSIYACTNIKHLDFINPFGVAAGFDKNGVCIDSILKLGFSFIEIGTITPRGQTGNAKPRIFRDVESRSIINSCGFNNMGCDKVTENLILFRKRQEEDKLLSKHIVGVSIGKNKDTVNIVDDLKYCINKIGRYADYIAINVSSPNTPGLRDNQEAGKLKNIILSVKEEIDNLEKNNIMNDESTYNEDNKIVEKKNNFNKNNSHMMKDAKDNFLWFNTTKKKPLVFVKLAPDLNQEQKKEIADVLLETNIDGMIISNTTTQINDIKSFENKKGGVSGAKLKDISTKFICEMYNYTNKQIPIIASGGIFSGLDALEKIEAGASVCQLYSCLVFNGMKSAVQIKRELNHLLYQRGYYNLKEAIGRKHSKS

[5] = P. aeruginosa biofilm formation inhibitors, primary screen, strain PAO1, LB-PBS medium, absorbance 600 nm (AID 1176); conditions: P. aeruginosa PAO1 growth/biofilm, A600, 12 h; higher = more signal
[6] = S. cerevisiae RM11-1a growth modifiers, primary screen, strain RM11-1a, OD600, basal, 24 h (AID 1177); conditions: OD600, 24 h, higher = more signal, called active from +8 up or from −8 down;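 note: cultures grown under basal conditions with no added stressor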
[7] = E. coli acrAB mutant growth effects, primary screen, E. coli filamentation inducers, strain DRC39, OD650, 24 h (AID 1178); conditions: higher = more signal, called active from +8 up or from −8 down;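 note: growth measured as culture turbidity by optical density at 650 nm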
[8] = E. coli acrAB mutant growth effects, primary screen, E. coli filamentation inducers, strain DRC39, OD650, 48 h (AID 1179);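 note: screen aims at cell division blockers that make cells filament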; conditions: E. coli DRC39 delta-acrAB growth, higher = more signal, called active from +8 up or from −8 down
[9] = RPMI8226 myeloma cell viability, profiling panel, resazurin fluorescence, basal, 24 h, PK04 Diversity Set (AID 1180); conditions: higher = more signal;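 note: RPMI8826 multiple myeloma cell line at 5000 cells per well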
[10] = biological target: E3 ubiquitin-protein ligase XIAP (Homo sapiens) (UniProt P98170); test: XIAP binders, primary screen, biophysical, small-molecule microarray, fluorescence 635 nm (AID 1181); conditions: small-molecule microarray binding, higher = more signal;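 note: score merges 667 nm emission and signal to noise over triplicate slides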
Chain of E3 ubiquitin-protein ligase XIAP (Homo sapiens) (P98170 whole entry, looked up): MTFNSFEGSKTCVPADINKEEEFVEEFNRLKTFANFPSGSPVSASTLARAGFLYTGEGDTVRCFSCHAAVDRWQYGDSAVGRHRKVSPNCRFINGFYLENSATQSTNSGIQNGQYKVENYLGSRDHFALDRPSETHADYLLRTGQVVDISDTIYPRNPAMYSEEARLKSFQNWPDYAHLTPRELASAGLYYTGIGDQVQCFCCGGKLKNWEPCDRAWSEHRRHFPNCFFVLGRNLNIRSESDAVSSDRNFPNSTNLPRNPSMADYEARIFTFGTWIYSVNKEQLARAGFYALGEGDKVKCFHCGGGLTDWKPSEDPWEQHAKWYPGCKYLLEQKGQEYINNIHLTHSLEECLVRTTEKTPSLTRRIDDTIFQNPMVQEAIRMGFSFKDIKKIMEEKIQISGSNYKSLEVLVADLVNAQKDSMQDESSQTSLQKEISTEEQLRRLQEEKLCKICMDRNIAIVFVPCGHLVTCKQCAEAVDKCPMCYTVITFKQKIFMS

[11] = test system: XIP peptide (Xip251-270) binding; test: small-molecule binders of XIP peptide, primary screen, biochemical, small-molecule microarray, fluorescence 635/667 nm, 0.1 µg/mL protein (AID 1182); conditions: fluorescent protein binding, 635 nm, higher = more signal, called active from +8 up or from −8 down
[12] = test system: XIP peptide (Xip251-270); test: small-molecule binders of XIP peptide, primary screen, biochemical, small-molecule microarray, fluorescence 635/667 nm, 0.5 µg/mL protein (AID 1183); conditions: small-molecule microarray binding, fluorescence 635 nm; higher = more signal
[13] = Plasmodium falciparum growth inhibition, primary screen, strain 3D7, DAPI fluorescence, 100 nL (AID 1184);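 note: parasites grown inside human red blood cells in medium with human serum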; conditions: P. falciparum 3D7 growth, 3 d, higher = more signal
[14] = biological target: Homeobox protein Hox-A13 (Mus musculus) (UniProt Q62424); test: inhibitors of HoxA13-DNA binding, primary screen, biochemical, fluorescence polarization, labeled oligonucleotide (AID 1185); conditions: 15 min, higher = more signal, called active from +8 up or from −8 down
Chain of Homeobox protein Hox-A13 (Mus musculus) (Q62424 whole entry, looked up): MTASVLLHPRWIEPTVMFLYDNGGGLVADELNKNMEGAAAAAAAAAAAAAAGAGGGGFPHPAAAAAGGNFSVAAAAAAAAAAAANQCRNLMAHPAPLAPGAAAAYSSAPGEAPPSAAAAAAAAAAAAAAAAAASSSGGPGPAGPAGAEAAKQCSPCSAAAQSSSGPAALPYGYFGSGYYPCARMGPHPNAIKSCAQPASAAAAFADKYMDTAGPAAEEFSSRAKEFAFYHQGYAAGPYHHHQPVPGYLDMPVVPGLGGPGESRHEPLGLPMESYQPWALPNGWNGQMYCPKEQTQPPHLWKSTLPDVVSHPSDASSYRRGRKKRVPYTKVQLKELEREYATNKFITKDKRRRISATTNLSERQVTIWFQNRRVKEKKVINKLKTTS

Structure (SMILES)	z-score [1]	z-score [2]	z-score [3]	composite z-score [4]	z-score [5]	z-score [6]	z-score [7]	z-score [8]	z-score [9]	composite z-score [10]	composite z-score [11]	composite z-score [12]	z-score [13]	z-score [14]
COC(=O)[C@@H]1CCCN1C(=O)[C@@H](C)CO	-0.337	-1.06 (inactive)	-0.379 (inactive)	-2.93 (inactive)	0.0372 (inactive)	-0.213 (inactive)	-1.47 (inactive)	-2.18 (inactive)	-0.376	-0.0415	0.446 (inactive)	0.0063	-1.35	1.64 (inactive)
CCN1C(=O)[C@H]2[C@H]3[C@H](O)[C@H](O)CC(=NO[C@@H]4O[C@H](CO)[C@@H](O)[C@H](O)[C@H]4O)[C@@H]3CC[C@H]2C1=O	-0.59	-0.369 (inactive)	-0.596 (inactive)	-0.794 (inactive)	-0.343 (inactive)	-0.654 (inactive)	0.226 (inactive)	0.117 (inactive)	-0.922	0.0623	-0.232 (inactive)	-0.321	1.82	-0.0696 (inactive)
CC(CCN1CCc2nc(-c3ccccc3)c(-c3ccccc3)cc2C1)=NOC(C)CN1CCCCc2nc(C)c(C)cc21 (centres undefined)	-0.0429	-2.52 (inactive)	-1.07 (inactive)	0.187 (inactive)	0.347 (inactive)	-0.609 (inactive)	0.789 (inactive)	-0.702 (inactive)	-0.747	-0.0651	0.685 (inactive)	0.312	0.0201	-4.25 (inactive)
O=C1C[C@@H](O)[C@@H](O)[C@@H]2[C@@H]3C(=O)N(C4CCCCC4)C(=O)[C@@H]3CC[C@H]12	0.513	0.44 (inactive)	-0.122 (inactive)	0.349 (inactive)	-0.319 (inactive)	-0.247 (inactive)	-0.0543 (inactive)	-0.292 (inactive)	0.288	-0.0454	-0.149 (inactive)	0.349	0.266	0.34 (inactive)
COCCNC(=O)OCC1CCCC2(CC(OC(=O)NCCc3ccc(F)cc3)CC(CCC(=O)N[C@@H](C)C(=O)OC)O2)O1 (some centres undefined)	0.864	-0.183 (inactive)	0.899 (inactive)	-0.0746 (inactive)	0.262 (inactive)	0.684 (inactive)	0.963 (inactive)	1.16 (inactive)	1.07	-0.216	0.417 (inactive)	0.579	-1.82	-3.44 (inactive)
CO[C@H]([C@@H](C)[C@H](OC)c1ccccc1)[C@H](C)[C@@H](OC)[C@H](C)C(C)=O	0.0132	-1.22 (inactive)	0.367 (inactive)	0.758 (inactive)	-0.373 (inactive)	0.135 (inactive)	-0.0566 (inactive)	-0.59 (inactive)	-0.0764	-0.21	0.111 (inactive)	-0.694	0.117	-1.36 (inactive)
O=C1[C@H]2[C@H]3[C@H](O)[C@H](O)CC(=NOC[C@@H](O)COCc4ccco4)[C@@H]3CC[C@H]2C(=O)N1c1ccc(F)cc1F	0.883	-0.374 (inactive)	0.995 (inactive)	-0.564 (inactive)	-1.45 (inactive)	-0.247 (inactive)	0.0718 (inactive)	0.264 (inactive)	1.15	-0.37	-0.233 (inactive)	-0.103	-0.561	-4.05 (inactive)
CCN1C(=O)[C@H]2[C@H]3[C@H](O)[C@H](O)CC(=NOCC=C(C)CCC=C(C)C)[C@H]3CC[C@H]2C1=O	-0.337	-0.327 (inactive)	-0.944 (inactive)	-0.962 (inactive)	0.164 (inactive)	-0.414 (inactive)	0.445 (inactive)	0.314 (inactive)	-1.23	-0.0988	1.09 (inactive)	0.762	1.97	0.0102 (inactive)
O=C1[C@H]2[C@H]3[C@H](O)[C@H](O)CC(=NOCc4ccccc4)[C@H]3CC[C@H]2C(=O)N1c1cccc(Oc2ccccc2)c1	1.44	-0.47 (inactive)	0.968 (inactive)	-0.278 (inactive)	-0.131 (inactive)	-0.0244 (inactive)	0.416 (inactive)	-0.482 (inactive)	0.564	-0.193	0.297 (inactive)	0.723	-0.835	-1.3 (inactive)
CCOC(=O)CCN1C(=O)[C@H]2[C@H]3[C@H](O)[C@H](O)CC(=O)[C@H]3CC[C@H]2C1=O	-0.228	-0.329 (inactive)	0.552 (inactive)	-2.85 (inactive)	0.0122 (inactive)	-0.336 (inactive)	0.231 (inactive)	-1.81 (inactive)	0.566	0.065	-0.245 (inactive)	0.23	-1.18	0.804 (inactive)
CO[C@@H]1COC(=O)[C@@H]2CCCN2C(=O)[C@@H](C)COC(=O)[C@H](COCc2ccccc2)NC(=O)CC=C[C@H]1C	-0.327	0.185 (inactive)	-0.722 (inactive)	-0.241 (inactive)	-0.455 (inactive)	0.549 (inactive)	-0.489 (inactive)	-1.98 (inactive)	-0.228	-0.153	-0.33 (inactive)	0.0728	-0.67	-0.767 (inactive)
